# Test results taken from the supplement of paper PMC6555819.
# Columns and labels:
# Experiment in all cases: PBM binding z-score (relative to random genomic background probes); higher = stronger binding; sequences stand for … in GC…GCGATTGACAGCGTAGAATGAAGG
# [1] = test system: FXR:RXRa (NR concentration 270 nM, RXRa partner concentration 90 nM)
# Procedure, shortened: (§1)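 For binding z-scores, the reference was random background probes on custom Agilent 4×180K protein-binding microarrays. These arrays were incubated 1 h with ligand-free nuclear receptor dimers in PBS pH 7.4, 2% milk, 0.02% Triton X-100, 1 mM DTT, 0.2 mg/mL BSA and 0.4 mg/ml salmon testes DNA. Fluorescence was scanned after antibody detection of each partner (one per run) and regression-normalized.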
# [2] = test system: LXRa:RXRa (NR concentration 270 nM, RXRa partner concentration 90 nM)
# Procedure, shortened: as §1
# [3] = test system: LXRa homodimer (NR concentration 270 nM)
# Procedure, shortened: as §1
# [4] = test system: LXRb:RXRa (NR concentration 270 nM, RXRa partner concentration 90 nM)
# Procedure, shortened: as §1
# [5] = test system: LXRb homodimer (NR concentration 270 nM)
# Procedure, shortened: as §1
# [6] = test system: PPARa:RXRa (NR concentration 270 nM, RXRa partner concentration 90 nM)
# Procedure, shortened: as §1
# [7] = test system: PPARg:RXRa (NR concentration 180 nM, RXRa partner concentration 90 nM)
# Procedure, shortened: as §1
# [8] = test system: PPARg:RXRa 270nM:90nM, anti-RXR (NR concentration 270 nM, RXRa partner concentration 90 nM)
# Procedure, shortened: as §1
# [9] = test system: PPARg:RXRa 30nM:10nM, anti-RXR (NR concentration 30 nM, RXRa partner concentration 10 nM)
# Procedure, shortened: as §1
# [10] = test system: PPARg:RXRa 90nM:30nM, anti-RXR (NR concentration 90 nM, RXRa partner concentration 30 nM)
# Procedure, shortened: as §1
# [11] = test system: PPARg:RXRa DBDmut IVT, anti-RXR (DBD mutation: RXRa K156A/R161A, NR concentration 270 nM, RXRa partner concentration 90 nM)
# Procedure, shortened: as §1
# [12] = test system: PPARg:RXRa IVT, anti-PPARg (NR concentration 270 nM, RXRa partner concentration 90 nM)
# Procedure, shortened: as §1
# [13] = test system: PPARg DBDmut:RXRa IVT, anti-PPARg (DBD mutation: PPARg1 K132A/R137A, NR concentration 270 nM, RXRa partner concentration 90 nM)
# Procedure, shortened: as §1
# [14] = test system: PPARg DBDmut IVT, anti-PPARg (DBD mutation: PPARg1 K132A/R137A, NR concentration 270 nM)
# Procedure, shortened: as §1
# [15] = test system: PPARg homodimer (NR concentration 180 nM)
# Procedure, shortened: as §1
# [16] = test system: PXR:RXRa (NR concentration 270 nM, RXRa partner concentration 90 nM)
# Procedure, shortened: as §1
# [17] = test system: PXR homodimer (NR concentration 270 nM)
# Procedure, shortened: as §1
# [18] = test system: RARa:RXR (NR concentration 270 nM, RXRa partner concentration 90 nM)
# Procedure, shortened: as §1
# [19] = test system: RARa homodimer (NR concentration 270 nM)
# Procedure, shortened: as §1
# [20] = test system: RARb:RXRa (NR concentration 270 nM, RXRa partner concentration 90 nM)
# Procedure, shortened: as §1
sequence,measurement,setting,value
TCATATAGGTAAAAGCTGAAAGTCGGTGTGGTAA,PBM binding z-score,[1],0.59
same,PBM binding z-score,[2],0.549
same,PBM binding z-score,[3],-0.108
same,PBM binding z-score,[4],0.664
same,PBM binding z-score,[5],-0.24
same,PBM binding z-score,[6],1.41
same,PBM binding z-score,[7],0.589
same,PBM binding z-score,[8],2.74
same,PBM binding z-score,[9],3.52
same,PBM binding z-score,[10],3.25
same,PBM binding z-score,[11],4.01
same,PBM binding z-score,[12],2.14
same,PBM binding z-score,[13],1.19
same,PBM binding z-score,[14],0.683
same,PBM binding z-score,[15],0.11
same,PBM binding z-score,[16],0.239
same,PBM binding z-score,[17],-0.198
same,PBM binding z-score,[18],0.257
same,PBM binding z-score,[19],0.519
same,PBM binding z-score,[20],0.0291
GCTAGCAGGCCCTTTGGGTCACTCAATGACGGGC,PBM binding z-score,[1],-0.0163
same,PBM binding z-score,[2],-0.0683
same,PBM binding z-score,[3],-0.519
same,PBM binding z-score,[4],-0.325
same,PBM binding z-score,[5],-1.53
same,PBM binding z-score,[6],0.647
same,PBM binding z-score,[7],0.157
same,PBM binding z-score,[8],0.373
same,PBM binding z-score,[9],-0.568
same,PBM binding z-score,[10],0.116
same,PBM binding z-score,[11],-0.306
same,PBM binding z-score,[12],0.697
same,PBM binding z-score,[13],-0.724
same,PBM binding z-score,[14],-0.795
same,PBM binding z-score,[15],-0.401
same,PBM binding z-score,[16],-0.203
same,PBM binding z-score,[17],-0.555
same,PBM binding z-score,[18],0.51
same,PBM binding z-score,[19],-0.612
same,PBM binding z-score,[20],0.879
CAAACTAGGTCTCAGAGGTCAAAGTCCGTGCGTA,PBM binding z-score,[1],4.78
same,PBM binding z-score,[2],5.2
same,PBM binding z-score,[3],5.13
same,PBM binding z-score,[4],4.97
same,PBM binding z-score,[5],1.8
same,PBM binding z-score,[6],5.18
same,PBM binding z-score,[7],4.67
same,PBM binding z-score,[8],5.17
same,PBM binding z-score,[9],2.69
same,PBM binding z-score,[10],4.41
same,PBM binding z-score,[11],5.55
same,PBM binding z-score,[12],5.54
same,PBM binding z-score,[13],0.45
same,PBM binding z-score,[14],0.559
same,PBM binding z-score,[15],2.98
same,PBM binding z-score,[16],5.51
same,PBM binding z-score,[17],2.93
same,PBM binding z-score,[18],5.67
same,PBM binding z-score,[19],1.38
same,PBM binding z-score,[20],3.88
ATCTCCAGGTAACAAGTTCAGTGAAAGAGAGGAC,PBM binding z-score,[1],1.08
same,PBM binding z-score,[2],1.37
same,PBM binding z-score,[3],0.906
same,PBM binding z-score,[4],0.805
same,PBM binding z-score,[5],1.22
same,PBM binding z-score,[6],0.983
same,PBM binding z-score,[7],0.944
same,PBM binding z-score,[8],1.21
same,PBM binding z-score,[9],0.66
same,PBM binding z-score,[10],0.891
same,PBM binding z-score,[11],0.841
same,PBM binding z-score,[12],1.17
same,PBM binding z-score,[13],1.63
same,PBM binding z-score,[14],1.37
same,PBM binding z-score,[15],1.7
same,PBM binding z-score,[16],1.73
same,PBM binding z-score,[17],2.04
same,PBM binding z-score,[18],1.05
same,PBM binding z-score,[19],1.49
same,PBM binding z-score,[20],1.76
AGAATTAGGTTAAGATCAGGGAAACAGAATACAT,PBM binding z-score,[1],0.832
same,PBM binding z-score,[2],0.821
same,PBM binding z-score,[3],0.412
same,PBM binding z-score,[4],0.748
same,PBM binding z-score,[5],0.359
same,PBM binding z-score,[6],2.94
same,PBM binding z-score,[7],3.33
same,PBM binding z-score,[8],2.93
same,PBM binding z-score,[9],1.28
same,PBM binding z-score,[10],2.24
same,PBM binding z-score,[11],6.07
same,PBM binding z-score,[12],5.8
same,PBM binding z-score,[13],2.12
same,PBM binding z-score,[14],1.83
same,PBM binding z-score,[15],1.72
same,PBM binding z-score,[16],0.514
same,PBM binding z-score,[17],0.846
same,PBM binding z-score,[18],0.922
same,PBM binding z-score,[19],1.26
same,PBM binding z-score,[20],1.03
GCTAGCAGGCCATTTGGGTCACACAATGACGGGC,PBM binding z-score,[1],0.201
same,PBM binding z-score,[2],0.0992
same,PBM binding z-score,[3],-0.68
same,PBM binding z-score,[4],0.327
same,PBM binding z-score,[5],-0.778
same,PBM binding z-score,[6],1.89
same,PBM binding z-score,[7],1.2
same,PBM binding z-score,[8],1.09
same,PBM binding z-score,[9],-0.147
same,PBM binding z-score,[10],0.392
same,PBM binding z-score,[11],2
same,PBM binding z-score,[12],2.63
same,PBM binding z-score,[13],-0.238
same,PBM binding z-score,[14],-0.979
same,PBM binding z-score,[15],0.139
same,PBM binding z-score,[16],0.906
same,PBM binding z-score,[17],0.00293
same,PBM binding z-score,[18],1.05
same,PBM binding z-score,[19],-0.205
same,PBM binding z-score,[20],1.61
CCGACTGGGGCAAAGGTGACCATACTCAGTACGA,PBM binding z-score,[1],0.275
same,PBM binding z-score,[2],0.171
same,PBM binding z-score,[3],-0.478
same,PBM binding z-score,[4],0.634
same,PBM binding z-score,[5],-1.65
same,PBM binding z-score,[6],4.77
same,PBM binding z-score,[7],10.3
same,PBM binding z-score,[8],8.5
same,PBM binding z-score,[9],8.35
same,PBM binding z-score,[10],9.3
same,PBM binding z-score,[11],5.54
same,PBM binding z-score,[12],5.24
same,PBM binding z-score,[13],0.207
same,PBM binding z-score,[14],-0.959
same,PBM binding z-score,[15],1.34
same,PBM binding z-score,[16],0.701
same,PBM binding z-score,[17],-0.655
same,PBM binding z-score,[18],1.65
same,PBM binding z-score,[19],-0.317
same,PBM binding z-score,[20],1.62
